Measured values taken from PubChem BioAssay (NCI).
The panel holds about 83,000 compounds, 20% with a hit somewhere; the sample as a whole holds those more often.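 Testing used 96-well plates and a 48-hour single-concentration exposure. Example: -40 means 40% of the starting cells died.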 The source made the active and inactive calls. The calls were made as follows: active = growth percent below 10; inactive = the rest.

Columns and labels:
Experiment in all cases: NCI-60 one-dose screen, 48 h (100 = growth as untreated, 0 = no growth, -100 = all killed)
NCI-H23 lung = settings: 10 µM unless noted
NCI-H226 lung = settings: 10 µM unless noted
NCI-H322M lung = settings: 10 µM unless noted
HOP-62 NSCLC = settings: 10 µM unless noted
NCI-H460 lung = settings: 10 µM unless noted
NCI-H522 lung = settings: 10 µM unless noted
786-0 renal = settings: 10 µM unless noted
COLO 205 colon = settings: 10 µM unless noted
DU-145 prostate = settings: 10 µM unless noted
K-562 leukemia = settings: 10 µM unless noted
MALME-3M melanoma = settings: 10 µM unless noted
MDA-MB-231 breast = settings: 10 µM unless noted
RXF 393 renal = settings: 10 µM unless noted
SF-268 CNS = settings: 10 µM unless noted
SF-295 CNS = settings: 10 µM unless noted
SF-539 CNS = settings: 10 µM unless noted
UACC-257 melanoma = settings: 10 µM unless noted
M14 melanoma = settings: 10 µM unless noted
A549/ATCC NSCLC = settings: 10 µM unless noted
HOP-92 NSCLC = settings: 10 µM

Measured: growth

N#Cc1c(Nc2ccccc2)nn2c(-c3ccc([N+](=O)[O-])cc3)ccnc12
inactive: NCI-H23 lung 100% | NCI-H226 lung 104% | NCI-H322M lung 102% | HOP-62 NSCLC 109% | NCI-H460 lung 99.3% | NCI-H522 lung 94.8% | 786-0 renal 98.3% | COLO 205 colon 107% | DU-145 prostate 109% | K-562 leukemia 112% | MALME-3M melanoma 104% | MDA-MB-231 breast 102% | RXF 393 renal 90.3% | SF-268 CNS 100% | SF-295 CNS 104% | SF-539 CNS 100% | UACC-257 melanoma 95.3% | M14 melanoma 106%

N#Cc1ccccc1Cn1c2nc(=N)c3ccccc3c-2nc2ccccc21
inactive: NCI-H23 lung 52.4% | NCI-H226 lung 61.3% | NCI-H322M lung 66% | HOP-62 NSCLC 62.2% | NCI-H460 lung 22.1% | NCI-H522 lung 59.7% | A549/ATCC NSCLC 44.3% | 786-0 renal 80.3% | DU-145 prostate 60.3% | MDA-MB-231 breast 41.8% | RXF 393 renal 54.3% | SF-268 CNS 74.3% | SF-295 CNS 52% | SF-539 CNS 82.6% | UACC-257 melanoma 41.8% | M14 melanoma 70%
active: COLO 205 colon 3.63%

CNc1ncc2cc(-c3ccc(-c4ncccc4F)cc3Cl)c(=O)n(CC3OCC(N)CO3)c2n1 (centres undefined)
active: RXF 393 renal -9.68%
inactive: NCI-H23 lung 78.4% | NCI-H226 lung 64.3% | NCI-H322M lung 79.5% | HOP-62 NSCLC 47.1% | NCI-H460 lung 102% | NCI-H522 lung 75.7% | A549/ATCC NSCLC 57.1% | 786-0 renal 56.9% | COLO 205 colon 46.4% | DU-145 prostate 63.3% | K-562 leukemia 78.8% | MDA-MB-231 breast 10.8% | SF-268 CNS 24.8% | SF-295 CNS 74.3% | SF-539 CNS 67.4% | UACC-257 melanoma 93% | M14 melanoma 87.9%

Cc1ccc2sc3c(c2c1)OC(N)=C(C#N)C3c1ccc(Cl)cc1 (centres undefined)
inactive: NCI-H23 lung 86.2% | NCI-H226 lung 68% | NCI-H322M lung 99% | HOP-62 NSCLC 79.6% | NCI-H460 lung 56.2% | NCI-H522 lung 58.2% | A549/ATCC NSCLC 96.9% | 786-0 renal 102% | COLO 205 colon 96.7% | DU-145 prostate 76.8% | MALME-3M melanoma 71.5% | MDA-MB-231 breast 65.2% | RXF 393 renal 50.6% | SF-268 CNS 89.3% | SF-295 CNS 74% | SF-539 CNS 70.8% | UACC-257 melanoma 89.8% | M14 melanoma 64.5%

Cn1ccnc1C(=O)/C=C/c1ccc(NC(=O)c2ccc(F)cc2)cc1
inactive: NCI-H23 lung 13.4% | NCI-H322M lung 46.3% | HOP-62 NSCLC 64.5% | HOP-92 NSCLC 47.2% | NCI-H522 lung 17.4% | A549/ATCC NSCLC 34.8% | 786-0 renal 22.1% | COLO 205 colon 75.4% | K-562 leukemia 15% | MALME-3M melanoma 87.8% | MDA-MB-231 breast 22.1% | SF-268 CNS 21.8% | SF-295 CNS 52.5% | UACC-257 melanoma 84.2%
active: NCI-H460 lung -19.7% | DU-145 prostate 9.78% | SF-539 CNS -3.29%

COc1cc(-c2nn(C(C)(C)C)cc2-c2ccnc(NCCCNS(=O)(=O)c3ccc(Cl)cc3)n2)ccc1Cl
active: RXF 393 renal 4.9%
inactive: NCI-H23 lung 73% | NCI-H226 lung 53.8% | NCI-H322M lung 78.2% | HOP-62 NSCLC 61.7% | NCI-H460 lung 55.1% | A549/ATCC NSCLC 36.3% | 786-0 renal 69% | COLO 205 colon 81.5% | DU-145 prostate 60.5% | K-562 leukemia 33.5% | MALME-3M melanoma 87.9% | MDA-MB-231 breast 55.5% | SF-268 CNS 44.1% | SF-295 CNS 59.6% | SF-539 CNS 84.4% | UACC-257 melanoma 82.1% | M14 melanoma 76.8%

O=C(c1ccc(O)c(C(=O)N2Cc3ccc(OCCC[P+](c4ccccc4)(c4ccccc4)c4ccccc4)cc3C2)c1)N1Cc2cccc(F)c2C1
inactive: NCI-H23 lung 87.3% | NCI-H322M lung 94.3% | HOP-62 NSCLC 102% | NCI-H460 lung 69.7% | NCI-H522 lung 72.9% | A549/ATCC NSCLC 99.8% | 786-0 renal 98.5% | COLO 205 colon 52.3% | DU-145 prostate 99% | K-562 leukemia 27.1% | MALME-3M melanoma 73.2% | MDA-MB-231 breast 92.9% | RXF 393 renal 96.4% | SF-268 CNS 92.7% | SF-295 CNS 84.9% | SF-539 CNS 55.6% | UACC-257 melanoma 48.5% | M14 melanoma 95.1%

CCN(CC)CCn1c2ccc(O)cc2c2sc3cc(OC)ccc3c(=O)c21
active: NCI-H460 lung 1.49% | K-562 leukemia -34.8% | SF-539 CNS -74.4% | M14 melanoma 0.234%
inactive: NCI-H23 lung 28.5% | NCI-H322M lung 26.2% | HOP-62 NSCLC 26.2% | NCI-H522 lung 30.1% | A549/ATCC NSCLC 13.2% | 786-0 renal 33.3% | COLO 205 colon 17.9% | DU-145 prostate 17.2% | MALME-3M melanoma 28.2% | MDA-MB-231 breast 31.6% | RXF 393 renal 35% | SF-268 CNS 48.1% | SF-295 CNS 13.9% | UACC-257 melanoma 80%

O=C(NNc1nc2cc(F)ccc2n2c(CN3CC4CNCC4C3)ccc12)c1cnccn1 (centres undefined)
active: NCI-H460 lung 4.93% | SF-295 CNS 2.89%
inactive: NCI-H23 lung 35.4% | NCI-H322M lung 31.8% | HOP-62 NSCLC 24.9% | HOP-92 NSCLC 50.8% | NCI-H522 lung 16.9% | A549/ATCC NSCLC 21.5% | 786-0 renal 16.3% | COLO 205 colon 18.3% | DU-145 prostate 27.5% | K-562 leukemia 15.6% | MALME-3M melanoma 18.9% | MDA-MB-231 breast 39.5% | SF-268 CNS 22.3% | SF-539 CNS 15.1% | UACC-257 melanoma 13.7%
